The source made the active and inactive calls.

The nature of test [1]: compound effects on differentiated 3T3-L1 adipocyte viability – cell-based, 3T3-L1 adipocytes, calcein-AM fluorescence, 48 h, basal, profiling panel (AID 1163). Conditions: 3T3-L1 adipocytes viability, higher = more signal.
A short description of test [2]: compound effects on hepatocellular carcinoma cell viability – HepG2, calcein-AM fluorescence, 48 h, basal, profiling panel (AID 1164). Conditions: higher = more signal.
Test [3] can be described thus: compound effects on multiple myeloma cell viability – MM1S, calcein-AM fluorescence, 48 h, basal, profiling panel (AID 1165). Conditions: higher = more signal.
Test [4] can be described thus: calcein-AM signal in unstimulated myeloma cells – cell-based, calcein-AM fluorescence, 48 h, PK04 Diversity Set, profiling panel (AID 1166).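 Further: cells grown under basal conditions without added stimulus.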 The conditions noted are these: RPMI8226 myeloma viability, higher = more signal.
The nature of test [5]: JC-1 mitochondrial signal, unstimulated HepG2 cells – cell-based, JC-1 fluorescence, 24 h, 100 nL compound, profiling panel (AID 1167). The conditions noted are these: HepG2 mitochondrial potential, higher = more signal.
The nature of test [6]: JC-1 mitochondrial signal, unstimulated adipocytes – cell-based, JC-1 fluorescence, 3T3-L1 adipocytes, 24 h, 100 nL compound, profiling panel (AID 1168). The conditions noted are these: JC-1 mitochondrial fluorescence, higher = more signal, called active from +8 up or from −8 down.
Test [7] in a line: JC-1 mitochondrial signal, unstimulated myeloma cells – cell-based, JC-1 fluorescence, RPMI8226, 24 h, 100 nL compound, profiling panel (AID 1169). The conditions noted are these: JC-1 mitochondrial potential fluorescence, higher = more signal.
Test [8] is described as follows: JC-1 mitochondrial signal, unstimulated MM1S myeloma – cell-based, JC-1 fluorescence, 24 h, 100 nL compound, profiling panel (AID 1170). Conditions: MM1S mitochondrial potential, higher = more signal.
A short description of test [9]: resazurin metabolic signal in A549 cells – cell-based, resazurin fluorescence, 24 h, PK04 Diversity Set, profiling panel (AID 1171). The conditions noted are these: A549 viability, higher = more signal, called active from +8 up or from −8 down. (Alamar Blue is a resazurin reagent that responds to reducing activity.)
Test [10] in a line: resazurin metabolic signal in HepG2 cells – cell-based, resazurin fluorescence, 24 h, PK04 Diversity Set, profiling panel (AID 1172). The conditions noted are these: HepG2 viability, higher = more signal.
The nature of test [11]: budding yeast growth changes without added modifier – OD600, strain BY4716, 24 h, basal condition, primary screen (AID 1173). Conditions: S. cerevisiae BY4716 growth, OD600, 24 h; higher = more signal, called active from +8 up or from −8 down.
Test [12] can be described thus: viability profiling in MM1S myeloma cells – cell-based, resazurin fluorescence, basal, 24 h, PK04 Diversity Set, profiling panel (AID 1174). The conditions noted are these: higher = more signal, called active from +8 up or from −8 down.
In test [13] the target is Dihydroorotate dehydrogenase (quinone), mitochondrial (Plasmodium falciparum (isolate 3D7)) (UniProt Q08210). Kind of test: inhibition of P. falciparum DHODH – biochemical, C-terminal His tag, absorbance 600 nm, primary screen (AID 1175).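 Further: recombinant parasite enzyme with a five histidine tag at its C terminus.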 Conditions: PfDHODH enzyme, DCIP absorbance 600 nm; higher = more signal, called active from +8 up or from −8 down.
Dihydroorotate dehydrogenase (quinone), mitochondrial (Plasmodium falciparum (isolate 3D7)), sequence (Q08210 whole entry, looked up): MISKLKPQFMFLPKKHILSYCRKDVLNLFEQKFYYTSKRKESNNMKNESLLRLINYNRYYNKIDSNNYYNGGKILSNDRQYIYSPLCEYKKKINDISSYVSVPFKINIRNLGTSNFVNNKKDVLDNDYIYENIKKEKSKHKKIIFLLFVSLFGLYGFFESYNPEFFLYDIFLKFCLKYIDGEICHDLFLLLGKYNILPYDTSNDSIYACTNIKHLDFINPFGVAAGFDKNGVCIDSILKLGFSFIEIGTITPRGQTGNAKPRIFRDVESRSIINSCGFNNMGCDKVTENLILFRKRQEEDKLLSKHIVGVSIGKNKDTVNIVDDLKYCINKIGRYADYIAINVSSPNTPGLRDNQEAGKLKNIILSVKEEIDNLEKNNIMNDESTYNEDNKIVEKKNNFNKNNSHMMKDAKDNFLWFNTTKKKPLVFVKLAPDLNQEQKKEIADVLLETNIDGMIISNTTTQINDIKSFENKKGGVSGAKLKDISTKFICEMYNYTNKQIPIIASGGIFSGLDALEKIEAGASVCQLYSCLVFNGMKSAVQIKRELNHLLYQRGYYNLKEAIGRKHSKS
Test [14] in a line: growth modulation of vineyard yeast isolate – strain RM11-1a, OD600, basal, 24 h, primary screen (AID 1177).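 Further: cultures grown under basal conditions with no added stressor.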 Conditions: S. cerevisiae RM11-1a growth, OD600, 24 h; higher = more signal, called active from +8 up or from −8 down.
Test [15] can be described thus: growth of efflux-deficient E. coli DRC39 – strain DRC39, OD650, 24 h, E. coli filamentation inducers, primary screen (AID 1178).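 Further: growth measured as culture turbidity by optical density at 650 nm.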 The conditions noted are these: E. coli DRC39 acrAB, higher = more signal, called active from +8 up or from −8 down.
A short description of test [16]: growth of efflux-deficient E. coli DRC39 – strain DRC39, OD650, 48 h, E. coli filamentation inducers, primary screen (AID 1179).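 Further: screen aims at cell division blockers that make cells filament.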 The conditions noted are these: E. coli DRC39 delta-acrAB growth, higher = more signal, called active from +8 up or from −8 down.
Test [17] is described as follows: viability profiling in RPMI8226 myeloma cells – cell-based, resazurin fluorescence, basal, 24 h, PK04 Diversity Set, profiling panel (AID 1180).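 Further: RPMI8826 multiple myeloma cell line at 5000 cells per well.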 The conditions noted are these: higher = more signal.
In test [18] the target is E3 ubiquitin-protein ligase XIAP (Homo sapiens) (UniProt P98170). Description: small molecules binding XIAP protein – biophysical, small-molecule microarray, fluorescence 635 nm, primary screen (AID 1181).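 Further: score merges 667 nm emission and signal to noise over triplicate slides.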 Conditions: higher = more signal.
E3 ubiquitin-protein ligase XIAP (Homo sapiens), sequence (P98170 whole entry, looked up, the tested form may be a part): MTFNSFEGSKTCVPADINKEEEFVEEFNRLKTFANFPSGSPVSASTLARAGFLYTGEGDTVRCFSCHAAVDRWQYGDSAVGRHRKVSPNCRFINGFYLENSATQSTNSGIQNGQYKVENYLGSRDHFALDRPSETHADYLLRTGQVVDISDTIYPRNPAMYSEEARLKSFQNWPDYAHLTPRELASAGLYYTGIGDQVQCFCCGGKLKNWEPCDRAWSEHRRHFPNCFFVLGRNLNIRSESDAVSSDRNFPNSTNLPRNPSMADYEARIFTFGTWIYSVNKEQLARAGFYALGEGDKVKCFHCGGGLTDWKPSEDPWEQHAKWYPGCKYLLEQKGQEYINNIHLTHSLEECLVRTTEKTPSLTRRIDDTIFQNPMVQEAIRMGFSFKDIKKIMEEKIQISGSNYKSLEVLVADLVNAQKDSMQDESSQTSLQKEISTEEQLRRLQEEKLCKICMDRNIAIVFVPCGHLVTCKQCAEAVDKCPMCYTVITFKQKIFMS
In test [19] the test system is XIP peptide (Xip251-270) binding. Kind of test: XIP fragment 251-270 binding compounds – biochemical, small-molecule microarray, fluorescence 635/667 nm, 0.1 µg/mL protein, primary screen (AID 1182). Conditions: fluorescent protein binding, 635 nm, higher = more signal, called active from +8 up or from −8 down.
Test [20] relates to XIP peptide (Xip251-270). Kind of test: compounds binding XIP fragment 251-270 – biochemical, small-molecule microarray, fluorescence 635/667 nm, 0.5 µg/mL protein, primary screen (AID 1183). Conditions: fluorescence 635 nm, higher = more signal.

Take `COc1ccc(C#Cc2ccc3c(c2)[C@]2(C(=O)N3)[C@H](c3ccc(O)cc3)N3[C@H](c4ccccc4)[C@H](c4ccccc4)OC(=O)[C@H]3[C@@H]2C(=O)N2CCN(c3ncccn3)CC2)cc1`: the z-score was 1.37 in test [1]; 0.385 in test [2]; -0.233 in test [3]; -0.474 in test [4]; -0.16 in test [5]; 1.57 (inactive) in test [6]. Also, the z-score in test [7] was -0.719; in test [8], 0.463; in test [9] it was 0.682 (inactive); in test [10] it was -0.169; in test [11], 0.0719 (inactive); in [12], 0.95 (inactive). In addition, the z-score in [14] was 0.537 (inactive); in test [15], 0.0488 (inactive); in test [16] it was 0.255 (inactive); in test [17], 1.19. The composite z-score is 0.848 (inactive) in [13], -0.0062 in test [18], 1.62 (inactive) in test [19] and 0.388 in [20].
On to `CCOC(=O)C[C@H]1[C@H](OC(=O)c2ccc(C(=O)c3ccccc3)cc2)[C@@H](NC(=O)Cc2ccc(OC)cc2)c2cc(OCCCO)ccc2N1C(=O)Cc1ccc(OC)cc1`, for which the z-score in test [1] was 0.234; in test [2], 0.398; in [3], 0.856; in [4], -0.481; in test [5] it was 2.05; in [6] it was 0.755 (inactive). Moreover, the z-score is -0.131 in test [7]; 0.356 in test [8]; 1.54 (inactive) in test [9]; 0.964 in test [10]; -1.99 (inactive) in test [11]; 0.0905 (inactive) in test [12]. The z-score in test [14] is -1.05 (inactive); in [15], 1.74 (inactive); in test [16], 1.06 (inactive); in test [17], 0.678. Further, the composite z-score in test [13] is 0.735 (inactive); in test [18] it was 0.0871; in [19] it was 0.608 (inactive); in test [20] it was 0.0768.
`NCCCCCNC(=O)[C@H]1C[C@H]2C(=O)NCC(=O)N2[C@H]1c1ccc(O)cc1`: the z-score in test [1] was 1.46; in test [2] it was -0.252; in test [3] it was -0.249; in test [4] it was 0.502; in [5], 0.848; in test [6], -0.36 (inactive). Moreover, the z-score in test [7] is -0.806; in [8] it was 0.231; in [9] it was 0.518 (inactive); in test [10] it was -1.2; in [11], 0.375 (inactive); in test [12] it was 0.352 (inactive). Besides, the z-score was 0.774 (inactive) in test [14], 0.172 (inactive) in test [15], 0.214 (inactive) in [16] and 1.18 in test [17]. Also, the composite z-score in test [13] is -0.0658 (inactive); in test [18] it was -0.0918; in [19], 1.28 (inactive); in [20], 0.57.
Consider `COc1ccc([Si](C)(C)[C@H]2[C@H](CC(=O)N(CCO)Cc3ccccc3)O[C@@]3(C(=O)N(Cc4ccc(N5CCOC5=O)cc4)c4ccccc43)[C@@H]2C)cc1`, for which the z-score in test [1] is 1.17; in test [2] it was -0.721; in test [3], -0.931; in test [4], 0.17; in test [5], 1.51; in test [6], 0.647 (inactive). For the same compound, the z-score in test [7] was -1.19; in test [8], 0.188; in test [9], -1.36 (inactive); in test [10] it was -0.292; in test [11], -0.693 (inactive); in test [12], -1.98 (inactive). Further, the z-score in [14] was 2.73 (inactive); in test [15], 1.42 (inactive); in test [16], 1.29 (inactive); in test [17], -2.8. In addition, the composite z-score in [13] was 0.374 (inactive); in test [18], 0.144; in test [19] it was 1.01 (inactive); in test [20], 0.631.
On to `COC(=O)C(CC#Cc1ccc2c(c1)[C@]1(C(=O)N2)[C@H](c2ccccc2OCCO)N2[C@H](c3ccccc3)[C@H](c3ccccc3)OC(=O)[C@H]2[C@@H]1C(=O)N1CCCCCCC1)C(=O)OC`, for which the z-score in test [1] was 1.89; in test [2], -0.0172; in test [3], 0.578; in test [4], -0.576; in [5], 0.87; in test [6], -0.239 (inactive). The z-score is -0.395 in [7]; -1.32 in test [8]; 1.9 (inactive) in test [9]; 0.0437 in [10]; 1.31 (inactive) in [11]; 1.19 (inactive) in test [12]. In addition, the z-score in [14] was 1.23 (inactive); in test [15] it was 0.723 (inactive); in test [16], -0.34 (inactive); in test [17] it was 1.17. Further, the composite z-score was -2.8 (inactive) in [13], 1.72 in test [18], 6.51 (inactive) in test [19] and 0.937 in test [20].
For `COc1ccc(CCNC(=O)[C@@]2(Sc3ccc(C)cc3)CC(=O)N(Cc3ccccc3)[C@@H]2c2ccc(CO)cc2I)cc1`, the z-score in [1] is 1.14; in test [2], -0.46; in [3], -1.78; in test [4] it was -2.05; in test [5] it was 1.17; in [6], 0.0695 (inactive). Further, the z-score in test [7] was -0.861; in test [8], -1.3; in [9] it was 1.28 (inactive); in test [10], 0.278; in test [11], -1.92 (inactive); in test [12], -2.26 (inactive). Also, the z-score in test [14] was 0.893 (inactive); in test [15] it was 0.361 (inactive); in test [16], -0.0855 (inactive); in [17] it was -1.5. In addition, the composite z-score in [13] is 0.341 (inactive); in test [18], 0.0623; in test [19], -0.281 (inactive); in test [20], -0.0462.
Take `C=C(/C(=C/C[C@H](OC(C)=O)c1cccc(OCCO)c1)c1cc(C(=O)OC)ccc1OC)C(C)C`: the z-score in test [1] was 0.911; in test [2], 0.454; in test [3], -0.181; in [4], 0.587; in test [5] it was 1.66; in test [6] it was 1.91 (inactive). For the same compound, the z-score was 0.00485 in test [7]; 0.343 in test [8]; 3.57 (inactive) in test [9]; 1.97 in test [10]; -1.63 (inactive) in [11]; 1.92 (inactive) in test [12]. Moreover, the z-score in [14] was -1.29 (inactive); in [15], 2.48 (inactive); in test [16] it was 1.67 (inactive); in [17], 1.87. Besides, the composite z-score in [13] is -0.569 (inactive); in test [18] it was 0.0479; in test [19] it was -0.139 (inactive); in test [20] it was -0.595.
`C=C(COC)C(=O)CC[C@@H](OC(=O)c1ccccc1-c1ccccc1C(=O)O)c1cccc(OCCO)c1`: the z-score is 0.649 in test [1]; -0.441 in [2]; -1.99 in [3]; -1.43 in [4]; 0.0537 in test [5]; 0.469 (inactive) in test [6]. Moreover, the z-score in test [7] was -0.0226; in [8], 1.4; in [9] it was 1.2 (inactive); in [10], 0.417; in test [11] it was -0.749 (inactive); in test [12], 0.0335 (inactive). For the same compound, the z-score was 0.291 (inactive) in test [14], 1.16 (inactive) in test [15], 0.755 (inactive) in test [16] and 0.458 in [17]. The composite z-score was -0.733 (inactive) in test [13], 0.109 in test [18], 0.43 (inactive) in test [19] and -0.29 in [20].
On to `COc1ccc([Si](C)(C)[C@H]2[C@H](CCO)O[C@@]3(C(=O)N(Cc4ccc(N5C(=O)c6cccc7cccc5c67)cc4)c4ccccc43)[C@@H]2C)cc1`, for which the z-score was 2.06 in [1]; -2.91 in test [2]; -1.23 in test [3]; -3.75 in test [4]; 0.00974 in [5]; 1.68 (inactive) in test [6]. In addition, the z-score in test [7] was -1.07; in [8] it was -1.6; in [9] it was -2.51 (inactive); in [10], -1.26; in [11] it was -0.433 (inactive); in [12] it was -2.4 (inactive). In addition, the z-score in [14] was 2.48 (inactive); in [15] it was 2.3 (inactive); in test [16] it was 1.4 (inactive); in test [17], -4.55. In addition, the composite z-score was -0.344 (inactive) in test [13], 0.0223 in test [18], 0.529 (inactive) in test [19] and 0.623 in [20].

These data come from PubChem BioAssay.
